Test results: PubChem BioAssay (NCATS)
Values joined by “and” are separate entries in the source; they are usually repeats but may differ in a detail not shown here. Equal entries are not always repeated. Records with an inconclusive call do not appear. Active and inactive are the calls of the source. Unless noted, the call rests on the fitted dose curve; in most records, active means well fitted curve in the direction sought with a large enough effect; inconclusive means small, poorly fitted or top-dose-only effect, or another doubt; inactive means no such curve, though single readings can be large; an effect the other way counts as inactive or inconclusive.

Assays:
[1] = biological target: ATP-dependent 6-phosphofructokinase (Trypanosoma brucei brucei) (UniProt O15648); experiment: qHTS Assay to Find Inhibitors of T. brucei phosphofructokinase: hit validation (AID 492961); further: on the % scale 0 is the no-effect control and ±100 the full control effect; settings: T. brucei PFK, ADP-Glo luminescence; series mostly up to 51.4 µM
ATP-dependent 6-phosphofructokinase (Trypanosoma brucei brucei), sequence (O15648 whole entry, looked up): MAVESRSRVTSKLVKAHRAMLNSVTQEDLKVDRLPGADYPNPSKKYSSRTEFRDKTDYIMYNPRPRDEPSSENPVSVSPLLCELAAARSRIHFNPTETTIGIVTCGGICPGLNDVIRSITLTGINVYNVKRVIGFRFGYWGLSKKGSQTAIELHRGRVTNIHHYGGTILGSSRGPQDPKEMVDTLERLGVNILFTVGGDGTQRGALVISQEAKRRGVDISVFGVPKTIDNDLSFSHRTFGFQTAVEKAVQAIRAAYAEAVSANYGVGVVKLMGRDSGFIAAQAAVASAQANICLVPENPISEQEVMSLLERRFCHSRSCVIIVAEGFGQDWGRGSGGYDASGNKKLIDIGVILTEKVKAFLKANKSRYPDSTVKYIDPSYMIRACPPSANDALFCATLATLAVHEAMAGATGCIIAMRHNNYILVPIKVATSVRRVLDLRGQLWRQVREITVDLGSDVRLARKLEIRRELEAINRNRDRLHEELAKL
How it was run: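 Luminescence from ADP-Glo reports ADP generated as T. brucei PFK (1.25 nM) phosphorylates 0.5 mM fructose-6-phosphate using 0.1 mM ATP. Reactions ran 45 min at room temperature, pH 8.0.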

[2] = test system: 7G8; experiment: qHTS profiling for inhibitors of Plasmodium falciparum proliferation (AID 504749); further: nearly all actives have a fitted effect of over 60% in size; further: potency means the concentration at half of the fitted maximal effect; settings: P. falciparum in erythrocytes, SYBR Green DNA, 72 h; series mostly up to 28.7 µM
How it was run: (§1)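 P. falciparum-infected erythrocytes (0.3% parasitemia, 2.5% hematocrit) incubated with compound 72 h at 37 C, 5% CO2. Parasite DNA detected by SYBR Green after lysis, overnight at room temperature; normalised to 0.29 uM artemisinin and DMSO.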

[3] = test system: CP194; experiment: as above; settings: P. falciparum in erythrocytes, SYBR Green DNA, 72 h; series mostly up to 28.7 µM
How it was run: as §1

[4] = test system: CP201; experiment: as above; settings: P. falciparum in erythrocytes, SYBR Green DNA, 72 h; series mostly up to 28.7 µM
How it was run: as §1

[5] = test system: CP203; experiment: as above; settings: P. falciparum in erythrocytes, SYBR Green DNA, 72 h; series mostly up to 28.7 µM
How it was run: as §1

[6] = test system: CP211; experiment: as above; settings: P. falciparum in erythrocytes, SYBR Green DNA, 72 h; series mostly up to 28.7 µM
How it was run: as §1

[7] = test system: CP215; experiment: as above; settings: P. falciparum in erythrocytes, SYBR Green DNA, 72 h; series mostly up to 28.7 µM
How it was run: as §1

[8] = test system: DIV14; experiment: as above; settings: P. falciparum in erythrocytes, SYBR Green DNA, 72 h; series mostly up to 28.7 µM
How it was run: as §1

[9] = test system: P93_24; experiment: as above; settings: P. falciparum in erythrocytes, SYBR Green DNA, 72 h; series mostly up to 28.7 µM
How it was run: as §1

[10] = test system: PC26; experiment: as above; settings: P. falciparum in erythrocytes, SYBR Green DNA, 72 h; series mostly up to 28.7 µM
How it was run: as §1

[11] = S16 Schwann cell PMP22 intronic element beta-lactamase assay (AID 624044; calls by dose curve; further: nearly all actives have a fitted effect of over 15% in size; further: potency means the concentration at half of the fitted maximal effect); settings: S16 rat Schwann cells, PMP22 element beta-lactamase FRET, 24 h; series mostly up to 38.3 µM
How it was run: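 Rat S16 Schwann cells with beta-Lac driven by a PMP22 intronic element, compound-treated 24 h at 37 °C. LiveBLAzer FRET B/G read: 460 nm normalized to potassium clavulanate vs DMSO; 535 nm FRET as viability; concentration-effect curves classified.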

[12] = biological target: Androgen receptor (Homo sapiens) (UniProt P10275); experiment: qHTS assay for small molecule agonists of androgen receptor signaling (AID 588515; active means well fitted curve in the direction sought with a large enough effect in the signal ratio, with a control signal flat; the % refers to the signal ratio; further: on the % scale 0 is the no-effect control and ±100 the full control effect); settings: AR-UAS-bla HEK293, beta-lactamase ratio, agonist 16 h; active compounds read high
Androgen receptor (Homo sapiens), sequence (P10275 whole entry, looked up): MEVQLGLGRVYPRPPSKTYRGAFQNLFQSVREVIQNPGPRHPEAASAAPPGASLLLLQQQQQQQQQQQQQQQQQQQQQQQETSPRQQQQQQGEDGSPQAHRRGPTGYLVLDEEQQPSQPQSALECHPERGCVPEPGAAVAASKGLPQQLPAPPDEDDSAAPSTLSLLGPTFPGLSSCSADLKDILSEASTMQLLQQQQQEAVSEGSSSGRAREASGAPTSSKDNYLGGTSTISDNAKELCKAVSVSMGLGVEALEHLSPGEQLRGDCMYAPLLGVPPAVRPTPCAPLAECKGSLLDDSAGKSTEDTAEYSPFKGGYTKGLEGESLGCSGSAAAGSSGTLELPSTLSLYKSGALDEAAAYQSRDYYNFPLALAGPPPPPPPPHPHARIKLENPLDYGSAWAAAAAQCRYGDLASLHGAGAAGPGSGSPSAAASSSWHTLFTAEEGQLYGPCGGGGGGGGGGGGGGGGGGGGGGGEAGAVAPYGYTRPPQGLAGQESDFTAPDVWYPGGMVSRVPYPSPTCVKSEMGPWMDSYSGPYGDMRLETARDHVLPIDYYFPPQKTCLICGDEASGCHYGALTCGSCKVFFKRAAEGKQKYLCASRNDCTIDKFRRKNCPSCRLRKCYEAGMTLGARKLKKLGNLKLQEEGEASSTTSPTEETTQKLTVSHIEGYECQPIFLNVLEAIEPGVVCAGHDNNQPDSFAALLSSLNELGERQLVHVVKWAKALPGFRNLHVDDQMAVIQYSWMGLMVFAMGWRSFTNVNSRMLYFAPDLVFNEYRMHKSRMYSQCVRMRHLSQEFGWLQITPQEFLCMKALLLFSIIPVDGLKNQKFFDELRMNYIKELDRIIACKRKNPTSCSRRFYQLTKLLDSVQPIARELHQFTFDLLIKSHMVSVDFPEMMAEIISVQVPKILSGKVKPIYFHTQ
How it was run: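 EC50 and efficacy came from Hill fits of titrations (up to 92 uM) normalized to 30 nM R1881 as 100% and DMSO as 0%. Compound exposure was 16 h at 37 C on AR-UAS-bla HEK293 cells, with a 405/460/530 nm CCF4 fluorescence read.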

[13] = biological target: Cytochrome P450 3A4 (Homo sapiens) (UniProt P08684); experiment: qHTS Assay for Activators of Cytochrome P450 3A4 (AID 885); settings: recombinant CYP3A4, Luciferin-PPXE luminescence, 60 min; series mostly up to 57.1 µM; further: nearly all actives have a fitted effect of over 65% in size
Cytochrome P450 3A4 (Homo sapiens), sequence (P08684 whole entry, looked up): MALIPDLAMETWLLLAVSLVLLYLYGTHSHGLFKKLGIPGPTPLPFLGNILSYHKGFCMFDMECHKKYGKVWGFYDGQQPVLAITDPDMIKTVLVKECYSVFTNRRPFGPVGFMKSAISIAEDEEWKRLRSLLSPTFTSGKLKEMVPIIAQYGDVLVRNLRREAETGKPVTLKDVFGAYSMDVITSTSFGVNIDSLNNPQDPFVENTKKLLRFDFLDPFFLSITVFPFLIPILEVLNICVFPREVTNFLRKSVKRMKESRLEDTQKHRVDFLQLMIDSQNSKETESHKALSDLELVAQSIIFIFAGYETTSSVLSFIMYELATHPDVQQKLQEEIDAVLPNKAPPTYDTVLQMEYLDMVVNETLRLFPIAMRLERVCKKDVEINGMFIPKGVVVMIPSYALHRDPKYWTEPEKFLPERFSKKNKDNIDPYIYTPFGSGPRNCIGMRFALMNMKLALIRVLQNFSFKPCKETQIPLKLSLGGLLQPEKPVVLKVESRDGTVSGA
How it was run: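 Quantitative HTS format: compounds preincubated with 20nM human CYP3A4 and Luciferin-PPXE substrate at KM, reaction started by NADPH regeneration, stopped after 60 min, luciferase luminescence read 20 min later.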

[14] = biological target: Cytochrome P450 1A2 (Homo sapiens) (UniProt P05177); experiment: p450-cyp1a2 (AID 410; calls by dose curve; further: potency means the concentration at half of the fitted maximal effect); settings: recombinant CYP1A2, luciferin-ME demethylation, luminescence; series mostly up to 57 µM
Cytochrome P450 1A2 (Homo sapiens), sequence (P05177 whole entry, looked up): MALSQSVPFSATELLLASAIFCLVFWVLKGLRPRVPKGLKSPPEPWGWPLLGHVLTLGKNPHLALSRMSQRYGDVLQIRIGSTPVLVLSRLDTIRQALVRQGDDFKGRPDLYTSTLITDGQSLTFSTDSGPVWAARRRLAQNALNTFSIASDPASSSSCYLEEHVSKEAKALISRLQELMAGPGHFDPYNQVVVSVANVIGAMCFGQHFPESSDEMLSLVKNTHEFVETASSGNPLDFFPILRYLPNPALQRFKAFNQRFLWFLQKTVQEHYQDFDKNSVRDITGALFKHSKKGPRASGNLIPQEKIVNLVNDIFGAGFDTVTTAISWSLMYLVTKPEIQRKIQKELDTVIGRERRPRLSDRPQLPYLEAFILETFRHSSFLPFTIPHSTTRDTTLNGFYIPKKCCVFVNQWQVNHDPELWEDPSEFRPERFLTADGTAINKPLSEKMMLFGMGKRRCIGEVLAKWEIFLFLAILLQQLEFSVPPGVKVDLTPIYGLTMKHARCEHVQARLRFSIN
How it was run: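 20nM CYP1A2 with 100uM Luciferin-ME (at Km) in 100mM KPO4; compound preincubated 10 min, NADPH regeneration added, 60 min at room temperature. Luciferin quantified by luminescence after detection reagent; normalized to 57 uM furafylline.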

[15] = NFAT Signaling Pathway (AID 444; active means well fitted curve in either direction with a large enough effect, not every such curve was filed as active;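 further: carbachol stimulus at about its EC50 of 1 µM final; on the % scale 0 is the no-effect control and ±100 the full control effect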); settings: Jurkat NFAT-bla M1, carbachol, beta-lactamase ratio, 5 h; at 7.69 µM (top of the series) unless noted
How it was run: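 Jurkat cells with NFAT-driven β-lactamase reporter and co-expressed M1 receptor, stimulated with carbachol (final 1 uM, ~EC50), compound titration, 5 h at 37 °C. CCF4 loaded 1 h at RT; 460/530 nm ratio gave %activity and AC50.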

[16] = Stat Signaling Pathway (AID 446; active means well fitted curve in either direction with a large enough effect, not every such curve was filed as active;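 further: ME-180 cervical cancer cells given 40 pM IL-6 alongside compound; SIE-controlled beta-lactamase reporter measured as 460/530 nm FRET emission ratio; on the % scale 0 is the no-effect control and ±100 the full control effect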); settings: ME-180 SIE beta-lactamase reporter, IL-6 stimulated, 5 h; series mostly up to 7.69 µM
How it was run: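 IL-6/STAT signaling read in ME-180 cells via an SIE beta-lactamase reporter. Stimulus was 40 pM IL-6 (its AC50) for 5 hrs, so both activation and inhibition register.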

[17] = biological target: Glucocorticoid receptor (Homo sapiens) (UniProt P04150); experiment: GR-GFP Redistribution (AID 450;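 active means compounds whose dose series gives a full or clear partial fitted curve of increased nuclear translocation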; further: potency means the concentration at half of the fitted maximal effect); settings: U2OS GR-GFP nuclear translocation, laser cytometry, 2 h
Glucocorticoid receptor (Homo sapiens), sequence (P04150 whole entry, looked up, the tested form may be a part): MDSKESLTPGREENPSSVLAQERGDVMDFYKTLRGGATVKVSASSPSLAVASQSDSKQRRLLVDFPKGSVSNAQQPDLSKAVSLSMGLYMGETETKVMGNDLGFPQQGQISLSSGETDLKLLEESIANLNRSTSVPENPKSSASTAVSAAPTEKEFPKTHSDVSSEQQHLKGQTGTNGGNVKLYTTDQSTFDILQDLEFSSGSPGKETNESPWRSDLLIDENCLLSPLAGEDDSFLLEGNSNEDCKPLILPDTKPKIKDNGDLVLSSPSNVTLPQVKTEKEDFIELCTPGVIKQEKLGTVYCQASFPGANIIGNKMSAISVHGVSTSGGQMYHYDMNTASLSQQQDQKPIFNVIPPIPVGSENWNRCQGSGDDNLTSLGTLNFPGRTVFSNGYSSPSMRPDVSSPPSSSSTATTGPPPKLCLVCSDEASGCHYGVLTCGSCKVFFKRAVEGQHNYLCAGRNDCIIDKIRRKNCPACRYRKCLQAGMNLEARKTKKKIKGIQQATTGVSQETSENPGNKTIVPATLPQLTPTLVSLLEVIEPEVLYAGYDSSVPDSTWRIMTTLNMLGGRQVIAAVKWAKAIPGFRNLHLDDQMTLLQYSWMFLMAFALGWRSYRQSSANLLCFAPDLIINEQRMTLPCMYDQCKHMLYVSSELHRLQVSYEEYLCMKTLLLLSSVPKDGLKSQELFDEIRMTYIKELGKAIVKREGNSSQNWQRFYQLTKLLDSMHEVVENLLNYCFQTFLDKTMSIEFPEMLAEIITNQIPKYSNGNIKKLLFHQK

[18] = biological target: Glucocorticoid receptor (Homo sapiens) (UniProt P04150); experiment: GR-EFC Redistribution (AID 451; calls by dose curve; further: potency means the concentration at half of the fitted maximal effect); settings: CHO-K1 GR-EFC translocation, beta-gal luminescence, 2 h
How it was run: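 CHO-K1 cells expressing nuclear EA and GR-ED fragments of b-gal; compounds titrated up to 46 uM final, 2 h at 37 C. GR nuclear translocation read as complemented b-gal luminescence after 1 h RT detection.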

[19] = biological target: 3',5'-cyclic-AMP phosphodiesterase 4B (Homo sapiens) (UniProt Q07343); experiment: qHTS Assay for Inhibitors of PDE-IV (AID 607; active means well fitted activation curve with a large enough effect in the main read-out, with a control signal flat, not every such curve was filed as active; further: % of control where 0% means no effect); settings: HEK293 ACTOne CNG channel cells, membrane potential fluorescence; series mostly up to 22.9 µM
3',5'-cyclic-AMP phosphodiesterase 4B (Homo sapiens), sequence (Q07343 whole entry, looked up): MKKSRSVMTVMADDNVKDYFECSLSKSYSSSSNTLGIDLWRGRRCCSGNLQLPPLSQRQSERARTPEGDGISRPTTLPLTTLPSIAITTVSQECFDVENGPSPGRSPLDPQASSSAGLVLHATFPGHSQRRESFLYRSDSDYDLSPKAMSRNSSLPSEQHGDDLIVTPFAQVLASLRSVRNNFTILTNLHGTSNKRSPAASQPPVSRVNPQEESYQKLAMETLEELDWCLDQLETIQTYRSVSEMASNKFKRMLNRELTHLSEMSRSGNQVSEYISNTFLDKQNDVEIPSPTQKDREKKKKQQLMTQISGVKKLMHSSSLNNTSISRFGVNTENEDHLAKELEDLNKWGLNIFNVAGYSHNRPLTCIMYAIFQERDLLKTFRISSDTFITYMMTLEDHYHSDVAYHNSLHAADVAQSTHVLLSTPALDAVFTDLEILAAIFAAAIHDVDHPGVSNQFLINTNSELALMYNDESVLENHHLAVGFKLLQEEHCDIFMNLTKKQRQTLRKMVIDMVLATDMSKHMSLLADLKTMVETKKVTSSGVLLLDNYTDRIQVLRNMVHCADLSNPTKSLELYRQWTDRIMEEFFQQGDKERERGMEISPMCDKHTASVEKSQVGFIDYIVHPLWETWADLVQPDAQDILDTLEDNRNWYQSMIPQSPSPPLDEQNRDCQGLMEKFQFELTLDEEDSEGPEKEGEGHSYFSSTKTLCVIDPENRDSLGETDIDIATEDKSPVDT
How it was run: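 Live HEK293 cells with a modified cyclic nucleotide-gated (CNG) channel report intracellular cAMP via membrane-potential dye fluorescence (ex 535/em 590 nm). Endogenous PDE-IV was targeted. Compounds were tested at up to 22.9 uM final; RO 20-1724 100 uM served as control.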

[20] = AP1 Signaling Pathway (AID 357; active means well fitted curve in either direction with a large enough effect, not every such curve was filed as active); settings: ME-180 (cervical carcinoma) AP-1-bla reporter, EGF-induced, beta-lactamase ratio, 5 h; at 7.69 µM (top of the series) unless noted
How it was run: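 First, ME-180 AP-1-bla cells were cultured overnight at 37 °C in low-serum Opti-MEM. Next, titrated compounds with EC50 EGF were incubated 5 hours. Finally, CCF4 was added for 2.5 hours and the 460/530 nm ratio recorded.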

C/C=C\c1ccc(OC)cc1
inactive: outcome [1] | Potency [2] | Potency [3] | Potency [4] | Potency [5] | Potency [6] | Potency [7] | Potency [8] | Potency [9] | Potency [10]

C1OCOCO1
inactive: outcome [1] | Potency [11] | Potency [2] | Potency [4] | Potency [5] | Potency [6] | Potency [7] | Potency [8] | Potency [9] | Potency [10]

CC(C)=CCCC(C)CCO (centres undefined)
inactive: activation [12] 11% and 2.32%

CC(C)(CO)C(O)C(=O)NCCCC(=O)O (centres undefined)
active: Potency [7] 12 µM
inactive: Potency [11]

CN(C)CCCCCCN(C)C
inactive: outcome [1] | Potency [11] | Potency [2] | Potency [3] | Potency [4] | Potency [5] | Potency [6] | Potency [7] | Potency [8] | Potency [9] | Potency [10]

CC1=CC(C)(C)Nc2ccccc21
inactive: outcome [13]

Cc1c(N=C=O)cccc1N=C=O
inactive: activation [12] -8.11% and -0.971%

COc1ccccc1CNc1ncnc2ccc(-c3cccc(NS(C)(=O)=O)c3)cc12
active: Potency [14] 3.98 µM
inactive: activity change, negative = inhibition [15] 24.7% | outcome [16] | Potency [17] > 46 µM | Potency [18] > 46 µM | outcome [13]

COCCn1c(=O)c(-c2cccs2)nc2cnc(N3CCNCC3)nc21
inactive: Potency [18] > 46 µM | Potency [19] | outcome [13]
active: Potency [14] 3.98 µM

NC1=NC(S)C2N=CN=C2N1 (centres undefined)
active: Potency [11] 3.98 µM
inactive: outcome [1] | Potency [3] | Potency [4] | Potency [5] | Potency [6] | Potency [7] | Potency [8] | Potency [9] | Potency [10]

CCCCC(CC)CN (centres undefined)
inactive: activation [12] 5.31% and -4.67%

COc1ccccc1CNc1nc(-c2ccoc2)nc2ccccc12
inactive: activity change, negative = inhibition [20] 7.68% | activity change, negative = inhibition [15] -19.8% | outcome [16] | Potency [17] > 46 µM

S=C1NC=NC2N=CNC12 (centres undefined)
inactive: outcome [1] | Potency [9]
active: Potency [11] 17.8 µM

CCO
inactive: activation [12] 30.9%

COc1ccccc1-c1nc(NC2CC2)c2ccccc2n1
inactive: activity change, negative = inhibition [20] -2.64% | activity change, negative = inhibition [15] -13.9% | outcome [16]

CN(C)c1nc(-c2ccc3c(c2)OCO3)nc2ccccc12
inactive: activity change, negative = inhibition [20] 9.5% | activity change, negative = inhibition [15] -16.9% | outcome [16] | Potency [17] > 46 µM | Potency [18] > 46 µM | Potency [19]

COc1cccc(-c2nc(N(C)C)c3ccccc3n2)c1
active: Potency [14] 0.251 µM
inactive: activity change, negative = inhibition [20] 15.5% | activity change, negative = inhibition [15] -14.5% | Potency [17] > 46 µM | Potency [18] > 46 µM | Potency [19]

Cc1cccc([N+](=O)[O-])c1C
inactive: activation [12] 2.99% and 5.65%

O=C(O)c1cc(O)c2c(c1)[C@H]([C@H]1c3cc(C(=O)O)cc(O)c3C(=O)c3c(O[C@@H]4OC(CO)C(O)C(O)C4O)cccc31)c1cccc(O[C@@H]3OC(CO)C(O)C(O)C3O)c1C2=O (some centres undefined)
inactive: outcome [13] | Potency [2]

C=Cc1ccccc1Cl
inactive: activation [12] -2.34%

COc1ccccc1CNc1nc(-c2ccc(C(=O)N(C)C)cc2)nc2ccccc12
inactive: activity change, negative = inhibition [15] -1.92% | outcome [16] | Potency [17] > 46 µM | Potency [18] > 46 µM

COc1ccc2[nH]cc(CCNc3cc(-c4cccc(C#N)c4)ncn3)c2c1
active: Potency [14] 0.794 µM
inactive: activity change, negative = inhibition [20] -15.9% | outcome [16] | Potency [18] > 46 µM | Potency [19] | outcome [13]
